The supplement of paper PMC10849652
Targets with a hit are over-represented here; the source holds about 8,800 in all. About 0.5% of all pairs of compound and target were hits.

Assays:
Assay in all cases: log2 fold change, soluble protein after heating vs DMSO (PISA); higher = thermal stabilisation; K562 lysate, 10 uM; active = over 0.2 and 3.5 SD of the protein, either way, in both replicates (recomputed)
vemurafenib = compound: CCCS(=O)(=O)Nc1ccc(F)c(C(=O)c2c[nH]c3ncc(-c4ccc(Cl)cc4)cc23)c1F [vemurafenib]
Summary of the method: (§1)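 Values give the log-two fold change in thermal stability against solvent controls, from duplicates. Crude K562 extract at 1 mg/mL protein, made by dounce homogenisation in PBS pH 7.4 with 1 mM MgCl2, was treated with 10 μM compound for 30 min. After 3 min heating across 48°C-58°C, aliquots were pooled, adjusted to 0.5% NP-40 at 4°C and centrifuged at 21,000xg for 90 min. The supernatant was measured by TMTpro 16plex LC-MS/MS with channel sums equalised.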

[1] = compound: CCCS(=O)(=O)Nc1ccc(F)c(C(=O)c2c[nH]c3ncc(Cl)cc23)c1F
Summary of the method: as §1

barasertib = compound: CCN(CCCOc1ccc2c(Nc3cc(CC(=O)Nc4cccc(F)c4)[nH]n3)ncnc2c1)CCOP(=O)(O)O [barasertib]
Summary of the method: as §1

[2] = compound: CC[C@@H]1C(=O)N(C)c2cnc(Nc3ccc(C(=O)NC4CCN(C)CC4)cc3OC)nc2N1C1CCCC1
Summary of the method: as §1

volasertib = compound: CC[C@@H]1C(=O)N(C)c2cnc(Nc3ccc(C(=O)N[C@H]4CC[C@H](N5CCN(CC6CC6)CC5)CC4)cc3OC)nc2N1C(C)C [volasertib]
Summary of the method: as §1

[3] = compound: CCn1c(C(=O)N(C2CC2)C2CC2)cc2c3c(ncn3C)c(Nc3cc(C)n(C)n3)nc21
Summary of the method: as §1

[4] = compound: CCn1cc(-c2ccnc3[nH]c(-c4cccc(CN(C)C)c4)cc23)c(-c2ccc(NC(=O)N(C)C)cc2)n1
Summary of the method: as §1

[5] = compound: CN1CCC(CNc2ccc3ncc(-c4cccc(OC(F)(F)F)c4)n3n2)CC1
Summary of the method: as §1

saracatinib = compound: CN1CCN(CCOc2cc(OC3CCOCC3)c3c(Nc4c(Cl)ccc5c4OCO5)ncnc3c2)CC1 [saracatinib]
Summary of the method: as §1

sotrastaurin = compound: CN1CCN(c2nc(C3=C(c4c[nH]c5ccccc45)C(=O)NC3=O)c3ccccc3n2)CC1 [sotrastaurin]
Summary of the method: as §1

alvocidib = compound: CN1CC[C@H](c2c(O)cc(O)c3c(=O)cc(-c4ccccc4Cl)oc23)[C@H](O)C1 [alvocidib]
Summary of the method: as §1

Tubastatin A = compound: CN1CCc2c(c3ccccc3n2Cc2ccc(C(=O)NO)cc2)C1 [Tubastatin A]
Summary of the method: as §1

[6] = compound: CNC(=O)C1=CC=CC=C1NC2=NC(=NC=C2Cl)NC3=C(C=C(C=C3)N4CCOCC4)OC
Summary of the method: as §1

defactinib = compound: CNC(=O)c1ccc(Nc2ncc(C(F)(F)F)c(NCc3nccnc3N(C)S(C)(=O)=O)n2)cc1 [defactinib]
Summary of the method: as §1

[7] = compound: CNc1nc(-c2ccc3c(N)n[nH]c3c2)cc(N2C[C@@H](C(=O)NC3CCCCC3)CC[C@H]2C)n1
Summary of the method: as §1

encorafenib = compound: COC(=O)N[C@@H](C)CNc1nccc(-c2cn(C(C)C)nc2-c2cc(Cl)cc(NS(C)(=O)=O)c2F)n1 [encorafenib]
Summary of the method: as §1

[8] = compound: COC(=O)[C@H](CCSC)NC(=O)C1=C(C=C(C=C1)NC[C@H](CS)N)C2=CC=CC=C2
Summary of the method: as §1

alisertib = compound: COc1cc(Nc2ncc3c(n2)-c2ccc(Cl)cc2C(c2c(F)cccc2OC)=NC3)ccc1C(=O)O [alisertib]
Summary of the method: as §1

[9] = compound: COc1cc2nc(-c3cc(F)ccc3O)nc(N[C@@H]3CNC[C@H]3C(C)(C)O)c2cc1OC
Summary of the method: as §1

gefitinib = compound: COc1cc2ncnc(Nc3ccc(F)c(Cl)c3)c2cc1OCCCN1CCOCC1 [gefitinib]
Summary of the method: as §1

Measured: log2 fold change

RAB8B (UniProt Q92930)
inactive: vemurafenib -0.137 | [1] 0 | barasertib -0.036 | [2] 0.028 | volasertib -0.036 | [3] 0.007 | [4] 0.252 | [5] -0.142 | saracatinib 0.08 | sotrastaurin -0.024 | alvocidib 0.037 | Tubastatin A 0.034 | [6] -0.011 | defactinib -0.016 | [7] -0.026 | encorafenib -0.002 | [8] -0.045 | alisertib 0.016 | [9] 0.015 | gefitinib 0.115

SAR1B (UniProt Q9Y6B6)
inactive: vemurafenib 0.034 | [1] 0 | barasertib 0.165 | [2] 0.04 | volasertib -0.042 | [3] 0.017 | [4] -0.017 | [5] -0.09 | saracatinib 0.041 | sotrastaurin 0.047 | alvocidib 0.032 | Tubastatin A 0.176 | [6] 0.199 | defactinib 0.05 | [7] 0.147 | encorafenib 0.203 | [8] 0.052 | alisertib 0.128 | [9] 0.145 | gefitinib 0.015

RPS6KB1 (UniProt P23443)
UniProt P23443, sequence (P23443 whole entry, looked up): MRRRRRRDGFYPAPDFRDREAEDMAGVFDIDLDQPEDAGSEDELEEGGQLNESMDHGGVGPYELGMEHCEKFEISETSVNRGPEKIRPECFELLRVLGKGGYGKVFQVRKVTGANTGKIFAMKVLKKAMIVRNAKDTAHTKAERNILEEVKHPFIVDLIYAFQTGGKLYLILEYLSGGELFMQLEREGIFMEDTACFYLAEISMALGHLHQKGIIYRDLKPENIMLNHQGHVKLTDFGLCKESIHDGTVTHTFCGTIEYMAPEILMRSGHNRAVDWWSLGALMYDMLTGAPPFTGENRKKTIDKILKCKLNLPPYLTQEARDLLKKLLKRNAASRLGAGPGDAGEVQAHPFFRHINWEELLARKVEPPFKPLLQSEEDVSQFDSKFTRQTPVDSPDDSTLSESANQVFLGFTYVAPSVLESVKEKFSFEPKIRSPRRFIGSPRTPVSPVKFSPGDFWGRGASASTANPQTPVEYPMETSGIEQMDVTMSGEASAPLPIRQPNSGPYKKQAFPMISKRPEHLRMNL
inactive: vemurafenib -0.052 | [1] -0.001 | barasertib 0.068 | [2] -0.109 | volasertib -0.041 | [3] 0.078 | [4] -0.155 | [5] 0.185 | saracatinib -0.022 | sotrastaurin 0.074 | alvocidib -0.021 | Tubastatin A -0.184 | [6] 0.115 | defactinib 0.094 | [7] -0.013 | encorafenib -0.039 | [8] 0.218 | alisertib -0.02 | [9] 0.166 | gefitinib 0.062

RFC4 (UniProt P35249)
UniProt P35249, sequence (P35249 whole entry, looked up): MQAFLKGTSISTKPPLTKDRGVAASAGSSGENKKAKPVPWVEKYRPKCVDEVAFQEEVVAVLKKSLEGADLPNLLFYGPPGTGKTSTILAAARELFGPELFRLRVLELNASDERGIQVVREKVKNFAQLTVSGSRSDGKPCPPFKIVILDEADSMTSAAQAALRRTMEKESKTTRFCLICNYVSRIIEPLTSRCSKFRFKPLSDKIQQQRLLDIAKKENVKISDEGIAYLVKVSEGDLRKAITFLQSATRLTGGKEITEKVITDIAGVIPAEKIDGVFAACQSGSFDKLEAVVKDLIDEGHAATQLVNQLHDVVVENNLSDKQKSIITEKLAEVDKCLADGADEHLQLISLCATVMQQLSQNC
inactive: vemurafenib 0.047 | [1] 0.02 | barasertib 0.02 | [2] -0.012 | volasertib -0.042 | [3] 0.003 | [4] -0.086 | [5] 0.028 | saracatinib 0.044 | sotrastaurin 0.003 | alvocidib -0.018 | Tubastatin A -0.119 | [6] 0.018 | defactinib 0.009 | [7] -0.043 | encorafenib 0.018 | [8] 0.088 | alisertib 0.022 | [9] 0.003 | gefitinib -0.006

REEP6 (UniProt Q96HR9)
UniProt Q96HR9, sequence (Q96HR9 whole entry, looked up): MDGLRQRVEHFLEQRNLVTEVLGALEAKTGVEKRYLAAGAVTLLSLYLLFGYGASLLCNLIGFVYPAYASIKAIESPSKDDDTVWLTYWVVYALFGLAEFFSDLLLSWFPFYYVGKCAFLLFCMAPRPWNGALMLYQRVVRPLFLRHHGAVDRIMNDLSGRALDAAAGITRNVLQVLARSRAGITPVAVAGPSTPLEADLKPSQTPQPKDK
active: [4] -0.358
inactive: vemurafenib 0.072 | [1] 0.021 | barasertib 0.093 | [2] -0.022 | volasertib 0.077 | [3] 0 | [5] 0.072 | saracatinib 0.094 | sotrastaurin 0.017 | alvocidib -0.089 | Tubastatin A 0.045 | [6] 0.02 | defactinib 0.056 | [7] -0.013 | encorafenib 0.076 | [8] -0.025 | alisertib 0.032 | [9] -0.036 | gefitinib -0.175

RANBP6 (UniProt O60518)
UniProt O60518, sequence (O60518 whole entry, looked up): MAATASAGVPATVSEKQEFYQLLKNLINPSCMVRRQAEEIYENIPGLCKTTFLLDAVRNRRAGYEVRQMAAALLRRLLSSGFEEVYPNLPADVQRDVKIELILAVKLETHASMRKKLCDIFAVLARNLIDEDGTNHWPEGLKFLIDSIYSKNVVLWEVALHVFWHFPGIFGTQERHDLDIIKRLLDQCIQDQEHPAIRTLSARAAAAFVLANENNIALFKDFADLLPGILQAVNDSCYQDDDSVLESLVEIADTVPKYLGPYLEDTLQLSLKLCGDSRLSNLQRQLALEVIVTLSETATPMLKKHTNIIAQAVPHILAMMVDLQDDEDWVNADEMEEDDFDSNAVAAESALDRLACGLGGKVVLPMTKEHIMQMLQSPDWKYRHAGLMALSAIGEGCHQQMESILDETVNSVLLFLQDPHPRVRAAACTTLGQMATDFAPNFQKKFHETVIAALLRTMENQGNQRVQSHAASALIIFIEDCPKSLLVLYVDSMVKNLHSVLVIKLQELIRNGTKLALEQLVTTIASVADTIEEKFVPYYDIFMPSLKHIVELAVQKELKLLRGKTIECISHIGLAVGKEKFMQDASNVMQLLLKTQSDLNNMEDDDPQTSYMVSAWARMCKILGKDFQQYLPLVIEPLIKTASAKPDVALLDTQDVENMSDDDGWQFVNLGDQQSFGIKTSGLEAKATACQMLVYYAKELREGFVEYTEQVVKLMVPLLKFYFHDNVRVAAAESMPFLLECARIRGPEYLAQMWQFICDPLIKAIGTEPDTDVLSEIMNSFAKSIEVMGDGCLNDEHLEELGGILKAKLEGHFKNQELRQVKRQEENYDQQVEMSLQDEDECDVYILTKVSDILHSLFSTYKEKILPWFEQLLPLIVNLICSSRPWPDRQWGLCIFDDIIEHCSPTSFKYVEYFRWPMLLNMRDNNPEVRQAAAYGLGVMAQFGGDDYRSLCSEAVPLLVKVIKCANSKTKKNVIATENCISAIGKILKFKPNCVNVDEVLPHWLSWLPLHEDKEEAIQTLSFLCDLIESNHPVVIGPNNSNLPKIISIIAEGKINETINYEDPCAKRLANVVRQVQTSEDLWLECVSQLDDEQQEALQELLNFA
inactive: vemurafenib 0.008 | [1] 0.025 | barasertib 0.013 | [2] -0.016 | volasertib 0.013 | [3] 0.068 | [4] -0.045 | [5] 0.06 | saracatinib -0.038 | sotrastaurin 0.002 | alvocidib -0.033 | Tubastatin A -0.07 | [6] 0.008 | defactinib 0.047 | [7] 0.014 | encorafenib -0.027 | [8] 0.057 | alisertib 0.063 | [9] 0.046 | gefitinib 0.008

RSU1 (UniProt Q15404)
active: [4] 0.405
inactive: vemurafenib -0.006 | [1] 0.005 | barasertib -0.067 | [2] 0.026 | volasertib 0.022 | [3] 0.004 | [5] -0.143 | saracatinib -0.032 | sotrastaurin -0.019 | alvocidib 0.12 | Tubastatin A 0.057 | [6] -0.021 | defactinib -0.042 | [7] -0.008 | encorafenib -0.035 | [8] -0.035 | alisertib -0.005 | [9] 0.015 | gefitinib 0.023

RECQL5 (UniProt O94762)
inactive: vemurafenib -0.028 | [1] -0.045 | barasertib 0.02 | [2] 0.069 | volasertib -0.187 | [3] -0.01 | [4] 0.131 | [5] -0.222 | saracatinib 0.018 | sotrastaurin 0.003 | alvocidib 0.057 | Tubastatin A -0.053 | [6] -0.071 | defactinib 0.068 | [7] 0.074 | encorafenib 0.225 | [8] 0.016 | alisertib -0.003 | [9] 0.09 | gefitinib 0.03

QTRT2 isoform 4 (UniProt Q9H974)
UniProt Q9H974, sequence (Q9H974 whole entry, looked up): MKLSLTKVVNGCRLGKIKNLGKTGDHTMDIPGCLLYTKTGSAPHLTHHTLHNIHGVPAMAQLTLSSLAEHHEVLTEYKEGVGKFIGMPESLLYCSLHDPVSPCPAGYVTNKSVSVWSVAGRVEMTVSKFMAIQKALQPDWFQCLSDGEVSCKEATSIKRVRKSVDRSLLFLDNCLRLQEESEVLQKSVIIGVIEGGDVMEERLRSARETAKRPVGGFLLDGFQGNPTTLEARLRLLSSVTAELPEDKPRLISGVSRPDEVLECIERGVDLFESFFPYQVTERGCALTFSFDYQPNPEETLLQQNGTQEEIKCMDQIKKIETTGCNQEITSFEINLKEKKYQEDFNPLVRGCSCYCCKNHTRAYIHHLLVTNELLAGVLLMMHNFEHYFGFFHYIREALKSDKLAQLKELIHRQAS
active: [4] -0.318 | [5] 0.227
inactive: vemurafenib 0.003 | [1] 0.012 | barasertib 0.004 | [2] -0.022 | volasertib 0.036 | [3] -0.035 | saracatinib 0.016 | sotrastaurin 0.013 | alvocidib -0.105 | Tubastatin A 0.003 | [6] 0.018 | defactinib -0.014 | [7] 0 | encorafenib -0.018 | [8] -0.044 | alisertib 0.016 | [9] 0.008 | gefitinib 0.031

RAE1 (UniProt P78406)
UniProt P78406, sequence (P78406 whole entry, looked up): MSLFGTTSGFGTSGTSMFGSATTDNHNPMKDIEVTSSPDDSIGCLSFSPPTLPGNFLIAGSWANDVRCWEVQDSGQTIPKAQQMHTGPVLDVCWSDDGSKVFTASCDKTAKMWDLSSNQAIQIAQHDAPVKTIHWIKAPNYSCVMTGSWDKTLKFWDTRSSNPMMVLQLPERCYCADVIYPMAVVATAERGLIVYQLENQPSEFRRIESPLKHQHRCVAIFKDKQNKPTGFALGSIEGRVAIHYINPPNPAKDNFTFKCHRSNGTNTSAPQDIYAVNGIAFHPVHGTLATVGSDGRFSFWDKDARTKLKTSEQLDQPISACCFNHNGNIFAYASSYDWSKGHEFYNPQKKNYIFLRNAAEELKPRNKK
inactive: vemurafenib -0.017 | [1] -0.021 | barasertib -0.051 | [2] 0.04 | volasertib -0.081 | [3] 0.018 | [5] 0.131 | saracatinib 0.039 | sotrastaurin 0.044 | alvocidib -0.038 | Tubastatin A -0.072 | [6] 0.039 | defactinib -0.004 | [7] -0.044 | encorafenib 0.038 | alisertib -0.015 | [9] -0.002 | gefitinib 0.033
active: [4] -0.355 | [8] 0.345

RPL28 (UniProt P46779)
active: [4] 0.278
inactive: vemurafenib 0 | [1] -0.016 | barasertib -0.049 | [2] -0.001 | volasertib 0.006 | [3] -0.017 | [5] -0.066 | saracatinib -0.011 | sotrastaurin -0.038 | alvocidib 0.03 | Tubastatin A 0.006 | [6] -0.009 | defactinib -0.018 | [7] 0.036 | encorafenib 0.012 | [8] -0.014 | alisertib 0.011 | [9] -0.005 | gefitinib -0.058

RAD50 isoform 2 (UniProt Q92878)
UniProt Q92878, sequence (Q92878 whole entry, looked up): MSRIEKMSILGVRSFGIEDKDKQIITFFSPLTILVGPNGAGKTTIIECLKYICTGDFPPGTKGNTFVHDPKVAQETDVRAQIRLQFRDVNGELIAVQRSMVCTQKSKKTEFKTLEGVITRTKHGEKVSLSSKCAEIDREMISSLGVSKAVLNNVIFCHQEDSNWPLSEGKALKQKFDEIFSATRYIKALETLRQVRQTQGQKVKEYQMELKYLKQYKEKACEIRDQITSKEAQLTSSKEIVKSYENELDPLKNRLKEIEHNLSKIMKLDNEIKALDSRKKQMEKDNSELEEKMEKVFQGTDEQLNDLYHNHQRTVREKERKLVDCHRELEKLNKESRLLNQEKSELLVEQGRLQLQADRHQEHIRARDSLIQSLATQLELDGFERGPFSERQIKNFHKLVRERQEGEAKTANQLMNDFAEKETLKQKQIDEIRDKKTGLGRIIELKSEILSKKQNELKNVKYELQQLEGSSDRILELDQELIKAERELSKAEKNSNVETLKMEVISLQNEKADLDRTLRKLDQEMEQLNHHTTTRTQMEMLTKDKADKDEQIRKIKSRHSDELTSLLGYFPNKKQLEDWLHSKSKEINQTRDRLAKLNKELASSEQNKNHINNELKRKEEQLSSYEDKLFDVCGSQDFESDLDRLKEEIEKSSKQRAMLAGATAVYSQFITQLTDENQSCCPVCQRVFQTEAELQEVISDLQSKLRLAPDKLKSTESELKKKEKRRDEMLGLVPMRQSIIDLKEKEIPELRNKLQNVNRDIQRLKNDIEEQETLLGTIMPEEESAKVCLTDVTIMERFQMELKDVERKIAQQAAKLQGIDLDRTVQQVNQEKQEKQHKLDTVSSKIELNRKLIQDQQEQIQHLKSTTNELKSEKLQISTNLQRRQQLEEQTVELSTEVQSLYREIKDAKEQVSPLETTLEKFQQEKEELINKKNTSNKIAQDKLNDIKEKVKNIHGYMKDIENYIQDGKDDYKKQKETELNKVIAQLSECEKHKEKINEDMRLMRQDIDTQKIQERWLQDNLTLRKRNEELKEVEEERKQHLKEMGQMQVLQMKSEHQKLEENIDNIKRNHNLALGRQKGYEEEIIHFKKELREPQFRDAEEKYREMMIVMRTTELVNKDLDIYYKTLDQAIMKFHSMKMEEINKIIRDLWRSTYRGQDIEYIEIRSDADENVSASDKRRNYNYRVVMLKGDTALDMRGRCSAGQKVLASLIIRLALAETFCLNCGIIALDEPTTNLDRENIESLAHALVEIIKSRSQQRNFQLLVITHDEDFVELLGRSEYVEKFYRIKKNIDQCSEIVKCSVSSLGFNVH
inactive: vemurafenib 0.004 | [1] 0.013 | barasertib 0.025 | [2] -0.011 | volasertib -0.047 | [3] 0.039 | [4] -0.024 | [5] -0.024 | saracatinib 0 | sotrastaurin 0.036 | alvocidib 0.023 | Tubastatin A -0.137 | [6] 0.008 | defactinib 0.026 | [7] -0.04 | encorafenib 0.006 | [8] 0.108 | alisertib 0.002 | [9] 0.001 | gefitinib -0.016

RPL31 (UniProt P62899)
inactive: vemurafenib 0.01 | [1] 0.004 | barasertib 0.004 | [2] 0.006 | volasertib -0.005 | [3] -0.013 | [4] -0.043 | [5] -0.005 | saracatinib 0.024 | sotrastaurin 0.014 | alvocidib -0.013 | Tubastatin A 0.032 | [6] -0.042 | defactinib -0.024 | [7] 0.044 | encorafenib -0.016 | [8] 0.035 | alisertib 0.033 | [9] -0.015 | gefitinib -0.035

RDH10 (UniProt Q8IZV5)
UniProt Q8IZV5, sequence (Q8IZV5 whole entry, looked up): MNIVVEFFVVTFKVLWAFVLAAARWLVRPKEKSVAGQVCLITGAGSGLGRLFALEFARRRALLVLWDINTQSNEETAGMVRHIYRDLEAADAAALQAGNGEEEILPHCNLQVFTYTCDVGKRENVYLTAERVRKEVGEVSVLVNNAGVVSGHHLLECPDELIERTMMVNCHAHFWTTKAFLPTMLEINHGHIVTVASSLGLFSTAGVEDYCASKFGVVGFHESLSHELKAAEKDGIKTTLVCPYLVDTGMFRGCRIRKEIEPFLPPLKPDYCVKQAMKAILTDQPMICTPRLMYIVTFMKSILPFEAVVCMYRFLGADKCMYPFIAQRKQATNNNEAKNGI
inactive: vemurafenib 0.054 | [1] 0.032 | barasertib 0.027 | [2] -0.011 | volasertib 0.035 | [3] -0.072 | [4] -0.067 | [5] 0.062 | saracatinib -0.035 | sotrastaurin -0.006 | alvocidib -0.013 | Tubastatin A 0.015 | [6] 0.069 | defactinib 0.009 | [7] -0.013 | encorafenib -0.001 | alisertib 0.037 | [9] 0.007 | gefitinib -0.004
active: [8] 0.346

RABL3 (UniProt Q5HYI8)
UniProt Q5HYI8, sequence (Q5HYI8 whole entry, looked up): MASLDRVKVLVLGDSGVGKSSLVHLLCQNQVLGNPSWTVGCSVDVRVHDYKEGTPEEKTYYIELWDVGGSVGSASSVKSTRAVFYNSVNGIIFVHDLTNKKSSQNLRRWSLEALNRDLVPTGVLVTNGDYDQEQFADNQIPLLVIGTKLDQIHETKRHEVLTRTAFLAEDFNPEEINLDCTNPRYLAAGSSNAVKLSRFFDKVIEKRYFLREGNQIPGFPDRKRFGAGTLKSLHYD
inactive: vemurafenib 0.043 | [1] 0.024 | barasertib 0.033 | [2] -0.072 | volasertib -0.045 | [3] 0.632 | [4] -0.045 | [5] -0.032 | saracatinib 0.018 | sotrastaurin 0.069 | alvocidib -0.023 | Tubastatin A -0.193 | [6] 0.154 | defactinib 0 | [7] -0.021 | encorafenib 0.02 | [8] -0.01 | alisertib -0.036 | [9] -0.038 | gefitinib 0.005

RBMX (UniProt P38159)
inactive: vemurafenib -0.058 | [1] 0.013 | barasertib -0.026 | [2] -0.012 | volasertib -0.02 | [3] 0.067 | [4] -0.007 | [5] 0.009 | saracatinib -0.031 | sotrastaurin -0.014 | alvocidib -0.003 | Tubastatin A -0.03 | [6] -0.042 | defactinib 0.023 | [7] -0.022 | encorafenib 0.021 | [8] -0.068 | alisertib 0.002 | [9] 0.013 | gefitinib 0.023
